Experimental data reported in the supplement of paper PMC10849652.
Of roughly 7,900 targets only a part is listed; those with a hit were picked by preference. About 0.6% of all pairs of compound and target were hits. A number with no mark means an inactive call.

Legend:
Test in all cases: log2 fold change, soluble protein after heating vs DMSO (PISA); higher = thermal stabilisation; K562 cells, 10 uM, 30 min; active = over 0.2 and 3.5 SD of the protein, either way, in both replicates (recomputed)
[1] = compound: COC1=CC=C(C=C1)CN2C=CC3=C2C=C(C=C3)C(=O)NO
Outline: (§1)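 Soluble protein was quantified by TMTpro 16plex LC-MS/MS after channel sums were equalised. It was obtained as the supernatant after 21,000xg for 90 min from pooled aliquots of K562 cells (2×10^6 cells/mL, 10 μM compound, 30 min) heated for 3 min across 48°C-58°C and extracted in PBS with 0.5% NP-40 at 4°C. Thermal stability values are relative to control samples and come from duplicates. They are given as log2 fold changes.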

filanesib = compound: CON(C)C(=O)N1N=C(c2cc(F)ccc2F)S[C@@]1(CCCN)c1ccccc1 [filanesib]
Outline: as §1

zotarolimus = compound: CO[C@H]1C[C@@H]2CC[C@@H](C)[C@@](O)(O2)C(=O)C(=O)N2CCCC[C@H]2C(=O)O[C@H]([C@H](C)C[C@@H]2CC[C@H](n3cnnn3)[C@H](OC)C2)CC(=O)[C@H](C)/C=C(\C)[C@@H](O)[C@@H](OC)C(=O)[C@H](C)C[C@H](C)/C=C/C=C/C=C/1C [zotarolimus]
Outline: as §1

idasanutlin = compound: COc1cc(C(=O)O)ccc1NC(=O)[C@@H]1N[C@@H](CC(C)(C)C)[C@](C#N)(c2ccc(Cl)cc2F)[C@H]1c1cccc(Cl)c1F [idasanutlin]
Outline: as §1

alisertib = compound: COc1cc(Nc2ncc3c(n2)-c2ccc(Cl)cc2C(c2c(F)cccc2OC)=NC3)ccc1C(=O)O [alisertib]
Outline: as §1

[2] = compound: COc1cc2nc(-c3cc(F)ccc3O)nc(N[C@@H]3CNC[C@H]3C(C)(C)O)c2cc1OC
Outline: as §1

gefitinib = compound: COc1cc2ncnc(Nc3ccc(F)c(Cl)c3)c2cc1OCCCN1CCOCC1 [gefitinib]
Outline: as §1

[3] = compound: COc1cccc2cc(-c3nc([C@H]4CC[C@H](C(=O)O)CC4)n4ncnc(N)c34)[nH]c12
Outline: as §1

lapatinib = compound: CS(=O)(=O)CCNCc1ccc(-c2ccc3ncnc(Nc4ccc(OCc5cccc(F)c5)c(Cl)c4)c3c2)o1 [lapatinib]
Outline: as §1

pictilisib = compound: CS(=O)(=O)N1CCN(Cc2cc3nc(-c4cccc5[nH]ncc45)nc(N4CCOCC4)c3s2)CC1 [pictilisib]
Outline: as §1

UniProt Q9UEY8, sequence (Q9UEY8 whole entry, looked up): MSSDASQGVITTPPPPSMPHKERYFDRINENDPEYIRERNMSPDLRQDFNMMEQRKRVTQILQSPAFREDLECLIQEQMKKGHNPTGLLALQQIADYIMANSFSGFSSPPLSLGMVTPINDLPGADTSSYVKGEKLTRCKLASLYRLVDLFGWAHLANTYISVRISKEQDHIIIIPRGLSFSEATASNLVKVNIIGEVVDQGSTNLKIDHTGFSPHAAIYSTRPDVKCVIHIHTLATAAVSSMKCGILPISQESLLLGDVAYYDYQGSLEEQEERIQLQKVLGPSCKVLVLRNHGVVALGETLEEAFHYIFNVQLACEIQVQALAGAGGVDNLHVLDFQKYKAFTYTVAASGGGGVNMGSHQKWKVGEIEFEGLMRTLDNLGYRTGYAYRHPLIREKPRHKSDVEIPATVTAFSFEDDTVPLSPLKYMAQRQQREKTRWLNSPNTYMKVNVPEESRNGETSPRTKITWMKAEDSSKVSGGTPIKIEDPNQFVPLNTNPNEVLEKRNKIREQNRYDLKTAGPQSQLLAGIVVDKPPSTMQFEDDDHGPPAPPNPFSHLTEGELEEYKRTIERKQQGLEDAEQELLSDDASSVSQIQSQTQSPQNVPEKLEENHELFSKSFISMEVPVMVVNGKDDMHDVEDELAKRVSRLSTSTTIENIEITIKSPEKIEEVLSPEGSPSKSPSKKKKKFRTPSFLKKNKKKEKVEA
UniProt P08758, sequence (P08758 whole entry, looked up): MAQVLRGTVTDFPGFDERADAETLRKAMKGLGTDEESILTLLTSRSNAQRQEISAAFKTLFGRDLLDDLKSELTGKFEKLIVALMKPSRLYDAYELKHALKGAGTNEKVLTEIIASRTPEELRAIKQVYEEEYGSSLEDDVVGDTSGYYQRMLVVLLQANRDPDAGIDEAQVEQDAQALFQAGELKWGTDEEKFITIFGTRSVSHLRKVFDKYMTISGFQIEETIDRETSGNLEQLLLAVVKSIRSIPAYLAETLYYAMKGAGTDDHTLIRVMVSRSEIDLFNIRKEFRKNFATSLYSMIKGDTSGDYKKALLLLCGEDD
UniProt P54886, sequence (P54886 whole entry, looked up): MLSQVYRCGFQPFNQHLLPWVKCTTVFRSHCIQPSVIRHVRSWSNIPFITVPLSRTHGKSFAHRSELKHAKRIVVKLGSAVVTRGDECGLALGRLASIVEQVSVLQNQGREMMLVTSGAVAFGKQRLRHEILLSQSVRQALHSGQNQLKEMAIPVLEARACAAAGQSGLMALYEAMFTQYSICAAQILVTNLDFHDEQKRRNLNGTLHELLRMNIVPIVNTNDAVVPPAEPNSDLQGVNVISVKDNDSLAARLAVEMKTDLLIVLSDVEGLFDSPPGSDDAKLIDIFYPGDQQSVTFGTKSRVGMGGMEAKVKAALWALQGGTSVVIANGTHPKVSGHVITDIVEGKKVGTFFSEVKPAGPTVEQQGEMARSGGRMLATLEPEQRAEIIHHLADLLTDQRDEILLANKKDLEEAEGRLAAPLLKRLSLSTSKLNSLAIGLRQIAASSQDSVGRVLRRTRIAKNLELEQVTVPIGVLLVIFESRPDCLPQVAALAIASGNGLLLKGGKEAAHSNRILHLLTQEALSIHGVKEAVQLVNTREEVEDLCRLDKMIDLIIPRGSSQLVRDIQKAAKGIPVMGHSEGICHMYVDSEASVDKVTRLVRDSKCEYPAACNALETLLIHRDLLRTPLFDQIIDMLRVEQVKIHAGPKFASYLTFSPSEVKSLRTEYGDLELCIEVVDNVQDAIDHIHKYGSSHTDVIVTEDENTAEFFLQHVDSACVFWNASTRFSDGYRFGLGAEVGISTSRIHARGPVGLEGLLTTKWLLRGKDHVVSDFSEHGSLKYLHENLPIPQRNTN
UniProt Q99758, sequence (Q99758 whole entry, looked up): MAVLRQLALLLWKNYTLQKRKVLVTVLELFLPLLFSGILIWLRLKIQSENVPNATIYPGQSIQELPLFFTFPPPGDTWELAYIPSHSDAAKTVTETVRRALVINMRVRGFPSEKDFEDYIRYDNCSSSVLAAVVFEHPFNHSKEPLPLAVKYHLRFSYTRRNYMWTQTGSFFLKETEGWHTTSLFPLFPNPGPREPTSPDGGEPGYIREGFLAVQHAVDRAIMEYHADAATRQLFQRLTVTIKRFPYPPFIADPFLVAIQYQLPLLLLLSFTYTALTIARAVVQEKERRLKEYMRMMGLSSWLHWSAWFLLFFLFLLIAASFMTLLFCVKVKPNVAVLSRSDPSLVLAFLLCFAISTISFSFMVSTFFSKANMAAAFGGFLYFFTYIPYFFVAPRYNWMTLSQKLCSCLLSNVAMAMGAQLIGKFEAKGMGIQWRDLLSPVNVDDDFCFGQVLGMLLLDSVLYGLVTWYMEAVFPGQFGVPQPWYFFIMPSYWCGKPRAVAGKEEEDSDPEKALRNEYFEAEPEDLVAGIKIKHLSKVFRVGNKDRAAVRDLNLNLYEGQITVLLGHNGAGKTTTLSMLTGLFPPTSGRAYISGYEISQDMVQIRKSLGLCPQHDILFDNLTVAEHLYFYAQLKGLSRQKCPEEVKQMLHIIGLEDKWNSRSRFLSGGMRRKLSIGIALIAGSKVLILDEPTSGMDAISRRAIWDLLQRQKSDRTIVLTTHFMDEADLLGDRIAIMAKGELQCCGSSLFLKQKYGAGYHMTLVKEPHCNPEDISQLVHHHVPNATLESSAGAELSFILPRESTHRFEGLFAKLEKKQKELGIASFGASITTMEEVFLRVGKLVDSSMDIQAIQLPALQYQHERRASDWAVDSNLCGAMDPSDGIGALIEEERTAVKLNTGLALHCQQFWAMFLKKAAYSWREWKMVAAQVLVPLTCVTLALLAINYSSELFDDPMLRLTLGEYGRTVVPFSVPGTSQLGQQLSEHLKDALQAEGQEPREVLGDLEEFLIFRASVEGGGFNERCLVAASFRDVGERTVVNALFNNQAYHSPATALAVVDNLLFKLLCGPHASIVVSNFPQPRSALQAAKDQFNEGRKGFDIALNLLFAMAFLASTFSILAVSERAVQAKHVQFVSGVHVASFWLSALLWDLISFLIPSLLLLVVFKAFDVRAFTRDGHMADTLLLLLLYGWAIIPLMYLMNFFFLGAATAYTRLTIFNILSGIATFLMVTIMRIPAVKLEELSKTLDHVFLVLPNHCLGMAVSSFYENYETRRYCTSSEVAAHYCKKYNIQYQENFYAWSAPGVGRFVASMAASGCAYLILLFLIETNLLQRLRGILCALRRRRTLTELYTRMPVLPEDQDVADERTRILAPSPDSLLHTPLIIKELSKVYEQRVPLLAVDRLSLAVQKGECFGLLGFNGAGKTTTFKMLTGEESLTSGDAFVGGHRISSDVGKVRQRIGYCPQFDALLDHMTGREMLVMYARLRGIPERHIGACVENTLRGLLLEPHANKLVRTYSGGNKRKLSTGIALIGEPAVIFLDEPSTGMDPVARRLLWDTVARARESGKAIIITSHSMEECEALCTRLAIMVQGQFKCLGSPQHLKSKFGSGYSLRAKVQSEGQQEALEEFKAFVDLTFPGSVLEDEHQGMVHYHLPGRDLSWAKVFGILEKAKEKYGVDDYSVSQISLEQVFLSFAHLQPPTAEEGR
UniProt O43865, sequence (O43865 whole entry, looked up): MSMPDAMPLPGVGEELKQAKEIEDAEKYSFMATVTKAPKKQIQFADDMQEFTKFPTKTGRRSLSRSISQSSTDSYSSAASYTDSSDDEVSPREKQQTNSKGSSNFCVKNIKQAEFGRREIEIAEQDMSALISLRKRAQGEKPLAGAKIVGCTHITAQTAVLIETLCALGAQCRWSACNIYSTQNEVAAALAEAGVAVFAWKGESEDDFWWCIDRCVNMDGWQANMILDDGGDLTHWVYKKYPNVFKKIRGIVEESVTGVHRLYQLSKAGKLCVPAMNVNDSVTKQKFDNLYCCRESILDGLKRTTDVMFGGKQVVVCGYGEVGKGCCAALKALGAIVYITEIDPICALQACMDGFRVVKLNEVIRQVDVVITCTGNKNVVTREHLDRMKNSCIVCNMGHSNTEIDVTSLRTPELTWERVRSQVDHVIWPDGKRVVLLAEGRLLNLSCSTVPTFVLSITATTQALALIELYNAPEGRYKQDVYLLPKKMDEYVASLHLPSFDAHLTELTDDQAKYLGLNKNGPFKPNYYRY
UniProt P11117, sequence (P11117 whole entry, looked up): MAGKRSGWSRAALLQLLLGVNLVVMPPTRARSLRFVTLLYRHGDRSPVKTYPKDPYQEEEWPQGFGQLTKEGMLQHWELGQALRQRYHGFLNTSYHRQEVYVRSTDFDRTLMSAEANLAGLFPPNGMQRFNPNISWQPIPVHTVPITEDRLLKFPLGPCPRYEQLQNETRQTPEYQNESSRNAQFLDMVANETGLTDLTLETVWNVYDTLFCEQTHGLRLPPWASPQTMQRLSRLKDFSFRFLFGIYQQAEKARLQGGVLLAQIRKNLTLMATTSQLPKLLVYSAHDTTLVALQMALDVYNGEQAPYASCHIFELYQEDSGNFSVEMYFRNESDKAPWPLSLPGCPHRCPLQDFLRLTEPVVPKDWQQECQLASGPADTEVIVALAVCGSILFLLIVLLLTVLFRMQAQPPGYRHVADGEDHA
UniProt Q2TAA5, sequence (Q2TAA5 whole entry, looked up): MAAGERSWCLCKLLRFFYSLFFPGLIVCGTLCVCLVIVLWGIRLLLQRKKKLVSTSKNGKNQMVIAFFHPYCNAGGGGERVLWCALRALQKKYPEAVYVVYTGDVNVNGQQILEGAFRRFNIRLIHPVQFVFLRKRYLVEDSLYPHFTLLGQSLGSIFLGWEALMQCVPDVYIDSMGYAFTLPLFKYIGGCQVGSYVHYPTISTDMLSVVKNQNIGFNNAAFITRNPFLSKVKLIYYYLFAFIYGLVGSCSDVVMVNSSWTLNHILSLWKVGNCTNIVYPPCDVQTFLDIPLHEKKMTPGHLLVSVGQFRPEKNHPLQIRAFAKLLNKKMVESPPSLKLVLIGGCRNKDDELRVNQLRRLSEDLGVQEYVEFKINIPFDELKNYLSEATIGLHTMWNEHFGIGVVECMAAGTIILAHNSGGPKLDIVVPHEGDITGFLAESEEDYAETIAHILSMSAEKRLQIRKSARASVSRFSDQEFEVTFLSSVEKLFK
UniProt Q8WUW1, sequence (Q8WUW1 whole entry, looked up): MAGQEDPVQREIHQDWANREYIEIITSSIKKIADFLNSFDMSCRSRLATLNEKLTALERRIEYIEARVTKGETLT

Target	log2 fold change [1]	log2 fold change (filanesib)	log2 fold change (zotarolimus)	log2 fold change (idasanutlin)	log2 fold change (alisertib)	log2 fold change [2]	log2 fold change (gefitinib)	log2 fold change [3]	log2 fold change (lapatinib)	log2 fold change (pictilisib)
APAF1 (UniProt O14727)	-0.023	-0.066	-0.03	-0.068	0.08	0.279	-0.163	0.09	0.369	-0.04
BRD8 (UniProt Q9H0E9)	-0.013	0.064	-0.029	0.08	-0.061	-0.032	0.005	0.017	-0.009	0.103
APOB (UniProt P04114)	0.034	-0.86 (active)	-0.013	-0.039	0	-0.384	-0.129	0.164	-0.352	0.078
BTAF1 (UniProt O14981)	0.018	-0.006	-0.004	-0.095	0.175	0.093	-0.045	-0.028	-0.01	-0.032
ACAP2 (UniProt Q15057)	-0.001	0.119	0.01	-0.047	0.011	0.283 (active)	0.02	0.014	0.015	-0.059
ACBD6 (UniProt Q9BR61)	0.099	0.034	0.016	0.09	-0.088	0.133	-0.018	-0.271	-0.14	0.012
ATP7B (UniProt P35670)	-0.02	0.087	-0.075	-0.233 (active)	-0.02	-0.011	0.028	0.026	0.061	0.061
ALDH18A1 (UniProt P54886)	-0.024	-0.01	0.045	-0.233	-0.09	0.215	-0.18	0.067	-0.652 (active)	-0.101
ANXA5 (UniProt P08758)	0.033	-0.033	0.049	-0.013	-0.006	0.009	0.05	-0.032	0.015	-0.021
BCCIP (UniProt Q9P287)	-0.022	0.06	0.031	-0.048	-0.086	0.033	0.036	-0.024	0.01	-0.024
AAMP (UniProt Q13685)	-0.031	0.003	0.029	-0.052	-0.049	-0.027	0.026	0.033	0.024	-0.002
ACP2 (UniProt P11117)	-0.034	-0.121	-0.016	-0.026	0.036	-0.002	0.001	0.053	0.038	-0.031
ARFGEF1 (UniProt Q9Y6D6)	0.043	0.014	0.111	-0.092	-0.075	0.246 (active)	0.06	0.016	0.116	0.006
ATAD3A isoform 2 (UniProt Q9NVI7)	-0.029	-0.005	-0.053	0.073	-0.006	-0.116	-0.199	0.001	-0.029	-0.185
AHCYL1 (UniProt O43865)	0.015	-0.05	-0.017	-0.056	-0.087	0.046	0.029	0.093	0.014	0.126
BCCIP isoform 2 (UniProt Q9P287)	-0.059	0.05	-0.002	-0.021	0.024	0.021	0	0.026	-0.007	-0.021
ATP1A1 (UniProt P05023)	0.09	0.013	0.002	0.004	-0.092	0.032	0.03	0.054	-0.019	-0.023
ARPP19 (UniProt P56211)	0.294 (active)	0.033	-0.016	0.002	-0.061	-0.184	-0.007	0.075	-0.01	-0.073
ALDH9A1 isoform 3 (UniProt P49189)	-0.006	-0.04	0.001	-0.006	0.017	-0.01	-0.028	0.041	-0.007	-0.002
ARFRP1 (UniProt Q13795)	0.127	-0.261 (active)	0.02	-0.168	0.111	0.039	-0.016	-0.024	0.071	0.168
AK6 (UniProt Q9Y3D8)	0.009	-0.052	0.003	0.012	-0.035	0.053	0.03	0.006	-0.049	-0.01
ADK (UniProt P55263)	-0.009	-0.013	-0.014	-0.083	-0.037	0.015	0.199	0.007	0.21	0.167
BRD2 isoform 2 (UniProt P25440)	-0.174	-0.11	-0.361	0.072		0.214			0.005	0.016
BRK1 isoform 2 (UniProt Q8WUW1)	0.113	0.127	-0.049	0.031	-0.076	-0.07	0.05	-0.041	-0.032	0.018
BDH2 (UniProt Q9BUT1)	0.022	-0.007	0.098	-0.039	0.071	0.065		-0.001	0.012	0.007
ABCA3 (UniProt Q99758)	-0.044	0.062	0.03	-0.021		0.147			-0.084	0.01
ACSL1 (UniProt P33121)	-0.014	-0.08	0.038	-0.017	0.015	-0.261	0.024	0.024	0.017	0.041
ADD3 isoform 2 (UniProt Q9UEY8)	-0.022	-0.025	0.186	-0.276	-0.042	0.094		-0.003	-0.028	0.125
ALG11 (UniProt Q2TAA5)	-0.018	-0.038	0.036	-0.051	-0.075	-0.003	0.206	0.026	0.005	0.032
APH1A (UniProt Q96BI3)	0.101	-0.039	-0.062	0.005	-0.228	-0.236	0.043	0.059	0.091	0.013
